Inconclusive results are not listed. Active and inactive are the calls of the source. How the source made its calls: active means hit-call score of the fitted dose curve at least 0.9, where 1 is the maximum; inconclusive means response in the unintended direction; inactive means score below 0.9.
These compounds were tested against human Peripheral-type Benzodiazepine Receptor (PBR), TSPO (gene 706) (UniProt P30536) (assay: NVS_MP_hPBR: NovaScreen (NVS) Membrane Protein Assay for human Peripheral-type Benzodiazepine Receptor (PBR) (AID 2283331);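 further: hits reduce radioligand binding relative to DMSO baseline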).
human Peripheral-type Benzodiazepine Receptor (PBR), TSPO (gene 706), sequence (P30536 whole entry, looked up): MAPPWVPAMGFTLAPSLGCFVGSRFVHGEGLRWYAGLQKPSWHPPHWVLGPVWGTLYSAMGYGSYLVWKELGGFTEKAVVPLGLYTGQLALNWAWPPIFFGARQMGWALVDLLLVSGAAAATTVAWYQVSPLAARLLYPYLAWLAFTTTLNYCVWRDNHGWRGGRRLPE
Procedure, shortened: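 Using human colon-derived membranes, this one-endpoint binding test reads radioligand loss by scintillation after 1 h. Screening started at 25 uM in duplicate, with positive and negative controls on every plate, and actives moved to dose series.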
`CCc1cccc(CC)c1N(COC)C(=O)CCl` was tested, and the AC50 was 11.1 µM (active).
With `COP(=O)(NC(C)=O)SC` (stereo not given) the outcome was “inactive”.
For `CNC(=O)ON=C(SC)C(=O)N(C)C`, the outcome was “inactive”.
For `CC1(C(=O)Nc2ccc(O)c(Cl)c2Cl)CCCCC1`, the AC50 was 1.78 µM (active).
In the case of `CCCSP(=O)(OCC)Oc1ccc(Br)cc1Cl` (stereo not given), the AC50 is reported as 3.16 µM (active).
For `C#CCC1=C(C)C(OC(=O)C2C(C=C(C)C)C2(C)C)CC1=O` (stereo not given), the outcome was “inactive”.
With `CCc1cccc(C)c1N(C(=O)CCl)C(C)COC` (stereo not given) the AC50 was 9.23 µM (active).
`CCOP(=S)(OCC)Oc1cc(C)nc(C(C)C)n1` was tested, and the outcome was “inactive”.
`CCOP(=S)(Oc1cnc(C(C)(C)C)nc1)OC(C)C` (stereo not given) was tested, and the outcome was “inactive”.
In the case of `CCOP(=S)(OCC)SCCSCC`, the outcome is reported as “inactive”.
`CN(C)[C@@H]1C(=O)C(C(N)=O)=C(O)[C@@]2(O)C(=O)C3=C(O)c4c(O)cccc4[C@@](C)(O)[C@H]3[C@H](O)[C@@H]12` was tested, and the AC50 was 12.9 µM (active).
In the case of `CCCCN(CC)c1c([N+](=O)[O-])cc(C(F)(F)F)cc1[N+](=O)[O-]`, the outcome is reported as “inactive”.
In the case of `Cc1cc(C2CC2)nc(Nc2ccccc2)n1`, the AC50 is reported as 25 µM (active).
`CCC(=NOC/C=C/Cl)C1=C(O)CC(C2CCOCC2)CC1=O` (stereo not given) was tested, and the outcome was “inactive”.
In the case of `CCOP(=S)(OCC)Oc1ccc([N+](=O)[O-])cc1`, the outcome is reported as “inactive”.
For `CN(C)C(=O)Nc1cccc(C(F)(F)F)c1`, the AC50 was 17.9 µM (active).
`CCOP(=S)(OCC)Oc1ccc2c(C)c(Cl)c(=O)oc2c1` was tested, and the AC50 was 3.86 µM (active).
`CC1=NNC(=O)N(/N=C/c2cccnc2)C1` was tested, and the outcome was “inactive”.
For `CC(C)=CC1C(C(=O)OCN2C(=O)C3=C(CCCC3)C2=O)C1(C)C` (stereo not given), the AC50 was 13.5 µM (active).
For `CC(COc1ccc(Oc2ccccc2)cc1)Oc1ccccn1` (stereo not given), the outcome was “inactive”.

Each compound was assayed against rat Peripheral-type Benzodiazepine Receptor (PBR), Tspo (gene 24230) (UniProt P16257) (assay: NVS_MP_rPBR: NovaScreen (NVS) Membrane Protein Assay for rat Peripheral-type Benzodiazepine Receptor (PBR) (AID 2283335)).
rat Peripheral-type Benzodiazepine Receptor (PBR), Tspo (gene 24230), sequence (P16257 whole entry, looked up): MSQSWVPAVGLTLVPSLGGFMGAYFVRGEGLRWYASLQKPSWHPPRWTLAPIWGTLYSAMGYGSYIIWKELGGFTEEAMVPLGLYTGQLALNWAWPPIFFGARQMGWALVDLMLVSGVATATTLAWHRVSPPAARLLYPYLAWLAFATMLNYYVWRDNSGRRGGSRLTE
Procedure, shortened: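 Single-concentration duplicate screening at 25 uM preceded concentration-series retesting of actives. Binding of a specific radioligand to rat kidney membrane PBR was read by filtration radiodetection after 1 h, with plate-wise positive and negative controls.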
For `CCc1cccc(CC)c1N(COC)C(=O)CCl`, the AC50 was 5.18 µM (active).
`CNC(=O)ON=C(SC)C(=O)N(C)C` was tested, and the outcome was “inactive”.
For `CC1(C(=O)Nc2ccc(O)c(Cl)c2Cl)CCCCC1`, the AC50 was 0.47 µM (active).
`CCCSP(=O)(OCC)Oc1ccc(Br)cc1Cl` (stereo not given) was tested, and the AC50 was 0.28 µM (active).
For `C#CCC1=C(C)C(OC(=O)C2C(C=C(C)C)C2(C)C)CC1=O` (stereo not given), the AC50 was 20 µM (active).
With `CC(C)N(C(=O)SCC(Cl)=C(Cl)Cl)C(C)C` the AC50 was 45.6 µM (active).
For `CCc1cccc(C)c1N(C(=O)CCl)C(C)COC` (stereo not given), the AC50 was 8.9 µM (active).
`CCOP(=S)(OCC)Oc1cc(C)nc(C(C)C)n1` was tested, and the AC50 was 1.3 µM (active).
In the case of `CCOP(=S)(Oc1cnc(C(C)(C)C)nc1)OC(C)C` (stereo not given), the outcome is reported as “inactive”.
For `CCOP(=S)(OCC)SCCSCC`, the AC50 was 17.9 µM (active).
`CN(C)[C@@H]1C(=O)C(C(N)=O)=C(O)[C@@]2(O)C(=O)C3=C(O)c4c(O)cccc4[C@@](C)(O)[C@H]3[C@H](O)[C@@H]12` was tested, and the outcome was “inactive”.
In the case of `C[N+]1(C)CCCCC1`, the outcome is reported as “inactive”.
In the case of `CCCCN(CC)c1c([N+](=O)[O-])cc(C(F)(F)F)cc1[N+](=O)[O-]`, the outcome is reported as “inactive”.
With `Cc1cc(C2CC2)nc(Nc2ccccc2)n1` the AC50 was 7.55 µM (active).
For `CCC(=NOC/C=C/Cl)C1=C(O)CC(C2CCOCC2)CC1=O` (stereo not given), the outcome was “inactive”.
With `CCOP(=S)(OCC)Oc1ccc([N+](=O)[O-])cc1` the AC50 was 3.61 µM (active).
With `CN(C)C(=O)Nc1cccc(C(F)(F)F)c1` the AC50 was 10.8 µM (active).
With `CCOP(=S)(OCC)Oc1ccc2c(C)c(Cl)c(=O)oc2c1` the AC50 was 0.541 µM (active).
For `CC(C)=CC1C(C(=O)OCN2C(=O)C3=C(CCCC3)C2=O)C1(C)C` (stereo not given), the outcome was “inactive”.
`CC(COc1ccc(Oc2ccccc2)cc1)Oc1ccccn1` (stereo not given) was tested, and the outcome was “inactive”.
